PubChem BioAssay (Tox21)
Records with an inconclusive call do not appear. Active and inactive are the calls of the source. Unless noted, the call rests on the fitted dose curve; in most records, active means well fitted curve in the direction sought with a large enough effect in the repeat runs; inconclusive means weak or mixed curves; inactive means no such curve, though single readings can be large; an effect the other way counts as inactive or inconclusive.

Key:
[1] = biological target: Progesterone receptor (Homo sapiens) (UniProt P06401); experiment: qHTS assay to identify small molecule agonists of the progesterone receptor (PR) signaling pathway (AID 1346784; calls by dose curve; further: nearly all actives have a fitted effect of over 30% in size); details: PR-UAS-bla HEK293T, beta-lactamase FRET ratio, 16 h; series mostly up to 92.4 µM
Method in brief: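 Beta-lactamase reporter read-out: after 16 hr compound treatment at 37C and a further 2 hr at room temperature with LiveBLAzer B/G FRET substrate, fluorescence was measured in PR-UAS-bla HEK 293T cells grown in 2% charcoal-stripped serum.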

[2] = biological target: Progesterone receptor (Homo sapiens) (UniProt P06401); experiment: qHTS assay to identify small molecule antagonists of the progesterone receptor (PR) signaling pathway (AID 1346795; active means well fitted inhibition curve with a large enough effect in the signal ratio in the repeat runs, not every such curve was filed as active; the % refers to the signal ratio); details: PR-UAS-bla HEK293T, beta-lactamase FRET ratio, 16 h; series mostly up to 92.4 µM
Method in brief: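 Read-out is fluorescence from the LiveBLAzer B/G FRET substrate, cleaved by a UAS-controlled beta-lactamase in PR-UAS-bla HEK293T cells after 16 hr exposure to compound plus 1 nM promegestone (final), followed by 2 hr at room temperature.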

[3] = qHTS assay to identify small molecule antagonists of the progesterone receptor (PR) signaling pathway - cell viability counter screen (AID 1346798); details: PR-UAS-bla HEK293T viability, CellTiter-Glo luminescence, 16 h; series mostly up to 92.4 µM;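 further: HEK293T PR-UAS-bla cells stimulated with the agonist R5020; nearly all actives have a fitted effect of over 50% in size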
Method in brief: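 HEK293T PR-UAS-bla, 2% charcoal-stripped FBS; 4 hr pre-plate; cpd + R5020, 16 h 37C; LiveBLAzer read first; then CellTiter-Glo 30 min RT, luminescence.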

[4] = qHTS assay to identify small molecule agonists of the progesterone receptor (PR) signaling pathway - cell viability counter screen (AID 1346799; calls by dose curve; further: nearly all actives have a fitted effect of over 45% in size); details: PR-UAS-bla HEK293T viability, CellTiter-Glo luminescence, 16 h; series mostly up to 92.4 µM
Method in brief: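 Luminescence from CellTiter-Glo, added after the beta-lactamase FRET read in the same wells, gave cytotoxicity in PR-UAS-bla HEK293T cells treated with compounds for 16 hr at 37C.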

[5] = qHTS assay to identify small molecule antagonists of the TGF-beta/Smad signaling pathway - cell viability counter screen (AID 1346824); details: SBE-bla HEK293T viability, CellTiter-Glo luminescence; series mostly up to 76.8 µM; further: nearly all actives have a fitted effect of over 50% in size
Method in brief: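 SBE-bla HEK 293T cells, incubated overnight, then compound plus 0.25 ng/mL TGF-beta1 (stock added) for 5 hr at 37 C. Viability was read in the same wells by CellTiter-Glo luminescence after 30 min at room temperature.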

[6] = qHTS assay to identify small molecule agonists of the TGF-beta/Smad signaling pathway (AID 1346859; active means well fitted activation curve with a large enough effect in the signal ratio in the repeat runs, not every such curve was filed as active; the % refers to the signal ratio); details: SBE-bla HEK293T, TGF-beta/Smad beta-lactamase reporter, 5 h; series mostly up to 76.8 µM
Method in brief: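 SBE-bla HEK 293T, 4,000 cells/well, plated o/n; cpd in DMSO, 5 hr, 37 C/5% CO2; B/G FRET substrate 2 hr RT; ex 405, em 460/530 nm.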

[7] = Human pregnane X receptor (PXR) small molecule agonists, qHTS cell viability counter screen (AID 1346977); details: PXR-Luc HepG2 viability, CellTiter-Fluor, 24 h; series mostly up to 92.4 µM; further: nearly all actives have a fitted effect of over 50% in size
Method in brief: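 PXR-Luc HepG2, 2,000 cells/well, 5% charcoal-stripped FBS; 5hr settle; cpd 24hr, 37C/5% CO2; CellTiter-Fluor at 23hr, read 1hr later (fluorescence).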

[8] = Caspase-3/7 induction in CHO-K1 cells by small molecules, qHTS assay (AID 1346980); details: CHO-K1 caspase-3/7 induction, Caspase-Glo luminescence, 17 h; series mostly up to 92.4 µM; further: nearly all actives have a fitted effect of over 15% in size
Method in brief: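 Wild-type CHO-K1 cells exposed to compounds for 17hr at 37 C, 5% CO2. Caspase-3/7 activity then measured by Caspase-Glo 3/7 luminescence after 30min at room temperature.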

[9] = Caspase-3/7 induction in HepG2 cells by small molecules, qHTS cell viability counter screen (AID 1346981); details: CellTiter-Fluor fluorescence, 17 h; series mostly up to 92.4 µM; further: nearly all actives have a fitted effect of over 30% in size
Method in brief: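 Multiplexed with the caspase-3/7 assay: HepG2 cells, 16 hr compound treatment, CellTiter-Fluor viability detection by fluorescence.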

[10] = biological target: Nuclear receptor subfamily 1 group I member 2 (Homo sapiens) (UniProt O75469); experiment: Human pregnane X receptor (PXR) small molecule agonists, qHTS assay (AID 1346982); details: PXR-Luc HepG2, CYP3A4 luciferase reporter, 24 h; series mostly up to 92.4 µM; further: nearly all actives have a fitted effect of over 35% in size
Method in brief: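 We seeded PXR-Luc HepG2 cells in assay medium containing 5% charcoal-stripped FBS, added compounds 5 hr later, incubated 24 hr, and read luminescence with ONE-Glo reagent.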

[11] = biological target: Cytochrome P450 2D6 (Homo sapiens) (UniProt P10635); experiment: Cytochrome P450 Family 2 Subfamily D Member 6 (CYP2D6) small molecule antagonists: luciferase reporter qHTS assay (AID 1671196); details: P450-Glo CYP2D6 enzyme assay, luciferin luminescence, 1 h; series mostly up to 115 µM; further: nearly all actives have a fitted effect of over 50% in size; further: potency means the concentration at half of the fitted maximal effect
Method in brief: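 Luminescence (RLU), read 20 min after detection reagent, indicated CYP2D6 conversion of proluciferin to luciferin during a 1 h NADPH-dependent reaction at room temperature.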

[12] = biological target: Cytochrome P450 2C19 (Homo sapiens) (UniProt P33261); experiment: Cytochrome P450 Family 2 Subfamily C Member 19 (CYP2C19) small molecule antagonists: luciferase reporter qHTS assay (AID 1671197); details: P450-Glo CYP2C19 enzyme, luciferin luminescence, 1 h; series mostly up to 115 µM; further: nearly all actives have a fitted effect of over 65% in size; further: potency means the concentration at half of the fitted maximal effect
Method in brief: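 P450-Glo CYP2C19 system: enzyme-substrate mix with compound 10 min at room temperature, then NADPH regeneration solution, 1 h at 37C. Proluciferin-to-luciferin conversion detected by luminescence after 20 min with detection reagent; ketoconazole as positive control.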

[13] = qHTS assay to identify small molecule agonists of the TGF-beta/Smad signaling pathway - cell viability counter screen (AID 1346829); details: SBE-bla HEK293T viability, CellTiter-Glo luminescence, 5 h; series mostly up to 76.8 µM; further: top concentration of the series differs between compounds; nearly all actives have a fitted effect of over 45% in size
Method in brief: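 SBE-bla HEK 293T cells plated overnight, compound exposure 5 hr at 37 C. Viability read in the same wells by CellTiter-Glo luminescence after 30 min at room temperature, following the beta-lactamase read.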

[14] = biological target: Thyrotropin-releasing hormone receptor (Homo sapiens) (UniProt P34981); experiment: qHTS assay to identify small molecule antagonists of the thyrotropin-releasing hormone receptor (TRHR) signaling pathway (AID 1346877; active means well fitted inhibition curve with a large enough effect in the repeat runs, not every such curve was filed as active); details: TRHR-HEK293, TRH-induced calcium fluorescence, antagonist mode; series mostly up to 51.3 µM
Method in brief: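 Screening used HEK293 cells engineered with TRHR, with a brief 5 min room-temperature compound exposure preceding addition of TRH to 1 nM. The read-out was kinetic calcium-dye fluorescence, concentration-response from 15 doses in triplicate.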

[15] = biological target: Thyrotropin-releasing hormone receptor (Homo sapiens) (UniProt P34981); experiment: qHTS assay to identify small molecule agonists of the thyrotropin-releasing hormone receptor (TRHR) signaling pathway (AID 1346891; calls by dose curve); details: TRHR-HEK293 calcium fluorescence, agonist mode; series mostly up to 57.6 µM
Method in brief: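 Intracellular calcium rise, read as fluorescence every second for 3 min, served as the agonist signal in dye-loaded HEK293 cells expressing TRHR; each compound ran at 15 concentrations in triplicate.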

[16] = Caspase-3/7 induction in HepG2 cells by small molecules, qHTS assay (AID 1346978); details: HepG2 caspase-3/7 activation, Caspase-Glo luminescence, 17 h; series mostly up to 92.4 µM; further: nearly all actives have a fitted effect of over 15% in size
Method in brief: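 Wild-type HepG2 cells, 2,000/well, settled 5 hr at 37 C and 5% CO2, then compound-treated for 17 hr; caspase-3/7 activity read by luminescent Caspase-Glo 3/7 after 30 min at room temperature.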

[17] = Caspase-3/7 induction in CHO-K1 cells by small molecules, qHTS cell viability counter screen (AID 1346979); details: CellTiter-Fluor fluorescence, 17 h; series mostly up to 92.4 µM; further: nearly all actives have a fitted effect of over 35% in size
Method in brief: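 Cells (CHO-K1, wild type) are plated at 1,500 per well and incubated 5hr. Test compounds in DMSO are then pinned in, followed by 16hr at 37C and 5% CO2. Viability is read by CellTiter-Fluor fluorescence after 1hr.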

[18] = biological target: Nuclear receptor subfamily 1 group I member 2 (Homo sapiens) (UniProt O75469); experiment: CYP3A4 induction through human pregnane X receptor (PXR) by small molecules, qHTS assay (AID 1346984); details: DPX-2 HepG2 PXR, CYP3A4-luciferin luminescence, 24 h; series mostly up to 46.1 µM; further: nearly all actives have a fitted effect of over 40% in size
Method in brief: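 qHTS, concentration-response format: HepG2 DPX-2 line, PXR/CYP3A4-luc. Exposure 24 h, 37C. Substrate Luciferin-IPA 3uM final, 3 h. Detection One-Glo, 30 min RT.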

[19] = biological target: Nuclear receptor subfamily 1 group I member 2 (Homo sapiens) (UniProt O75469); experiment: Human pregnane X receptor (PXR) activation by small molecules, qHTS assay (AID 1346985); details: DPX-2 HepG2 CYP3A4-luciferase, 24 h; series mostly up to 38.3 µM; further: nearly all actives have a fitted effect of over 40% in size
Method in brief: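 DPX-2 cells (HepG2 co-transfected with a PXR response element and a CYP3A4-promoter luciferase construct) were seeded at 2,000 per well, rested 5 hr at 37C, then exposed to DMSO-dissolved compounds for 24 hr. Activation was read as luciferase luminescence.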

Measured: Potency

Thyrotropin-releasing hormone receptor (Homo sapiens), sequence (P34981 whole entry, looked up): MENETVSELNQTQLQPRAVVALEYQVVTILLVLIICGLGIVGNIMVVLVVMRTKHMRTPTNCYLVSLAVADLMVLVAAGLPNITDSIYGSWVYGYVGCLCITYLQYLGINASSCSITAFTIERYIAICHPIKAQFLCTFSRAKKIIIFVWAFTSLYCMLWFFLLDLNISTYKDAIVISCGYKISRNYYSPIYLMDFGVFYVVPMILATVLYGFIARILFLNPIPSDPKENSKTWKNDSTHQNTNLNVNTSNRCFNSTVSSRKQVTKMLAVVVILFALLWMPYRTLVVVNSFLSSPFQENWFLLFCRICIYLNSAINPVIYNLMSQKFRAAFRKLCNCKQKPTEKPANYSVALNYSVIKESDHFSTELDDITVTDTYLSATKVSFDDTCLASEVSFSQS
Nuclear receptor subfamily 1 group I member 2 (Homo sapiens), sequence (O75469 whole entry, looked up): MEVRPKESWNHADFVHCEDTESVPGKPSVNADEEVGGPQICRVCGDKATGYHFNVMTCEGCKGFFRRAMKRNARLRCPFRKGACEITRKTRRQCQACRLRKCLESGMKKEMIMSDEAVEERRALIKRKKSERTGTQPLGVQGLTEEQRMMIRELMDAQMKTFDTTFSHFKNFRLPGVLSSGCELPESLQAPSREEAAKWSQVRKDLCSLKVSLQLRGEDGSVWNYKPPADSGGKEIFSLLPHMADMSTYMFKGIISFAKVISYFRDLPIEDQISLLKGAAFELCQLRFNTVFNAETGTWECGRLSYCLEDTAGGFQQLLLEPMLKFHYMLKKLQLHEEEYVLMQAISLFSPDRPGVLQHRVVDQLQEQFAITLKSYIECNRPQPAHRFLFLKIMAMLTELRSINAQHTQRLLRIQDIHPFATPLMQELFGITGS
Cytochrome P450 2D6 (Homo sapiens), sequence (P10635 whole entry, looked up): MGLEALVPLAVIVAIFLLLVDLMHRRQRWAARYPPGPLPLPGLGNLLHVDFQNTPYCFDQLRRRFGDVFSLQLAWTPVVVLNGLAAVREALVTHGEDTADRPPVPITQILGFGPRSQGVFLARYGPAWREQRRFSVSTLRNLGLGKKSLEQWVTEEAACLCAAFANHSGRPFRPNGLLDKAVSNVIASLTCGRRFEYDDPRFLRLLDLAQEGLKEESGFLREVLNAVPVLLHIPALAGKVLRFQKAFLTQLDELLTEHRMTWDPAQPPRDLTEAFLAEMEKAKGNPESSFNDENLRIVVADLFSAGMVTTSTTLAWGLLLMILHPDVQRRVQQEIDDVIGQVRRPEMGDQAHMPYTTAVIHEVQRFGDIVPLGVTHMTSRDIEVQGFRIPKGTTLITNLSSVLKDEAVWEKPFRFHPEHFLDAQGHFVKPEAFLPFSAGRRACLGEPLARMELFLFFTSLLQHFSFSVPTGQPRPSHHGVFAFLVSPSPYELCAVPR
Progesterone receptor (Homo sapiens), sequence (P06401 whole entry, looked up): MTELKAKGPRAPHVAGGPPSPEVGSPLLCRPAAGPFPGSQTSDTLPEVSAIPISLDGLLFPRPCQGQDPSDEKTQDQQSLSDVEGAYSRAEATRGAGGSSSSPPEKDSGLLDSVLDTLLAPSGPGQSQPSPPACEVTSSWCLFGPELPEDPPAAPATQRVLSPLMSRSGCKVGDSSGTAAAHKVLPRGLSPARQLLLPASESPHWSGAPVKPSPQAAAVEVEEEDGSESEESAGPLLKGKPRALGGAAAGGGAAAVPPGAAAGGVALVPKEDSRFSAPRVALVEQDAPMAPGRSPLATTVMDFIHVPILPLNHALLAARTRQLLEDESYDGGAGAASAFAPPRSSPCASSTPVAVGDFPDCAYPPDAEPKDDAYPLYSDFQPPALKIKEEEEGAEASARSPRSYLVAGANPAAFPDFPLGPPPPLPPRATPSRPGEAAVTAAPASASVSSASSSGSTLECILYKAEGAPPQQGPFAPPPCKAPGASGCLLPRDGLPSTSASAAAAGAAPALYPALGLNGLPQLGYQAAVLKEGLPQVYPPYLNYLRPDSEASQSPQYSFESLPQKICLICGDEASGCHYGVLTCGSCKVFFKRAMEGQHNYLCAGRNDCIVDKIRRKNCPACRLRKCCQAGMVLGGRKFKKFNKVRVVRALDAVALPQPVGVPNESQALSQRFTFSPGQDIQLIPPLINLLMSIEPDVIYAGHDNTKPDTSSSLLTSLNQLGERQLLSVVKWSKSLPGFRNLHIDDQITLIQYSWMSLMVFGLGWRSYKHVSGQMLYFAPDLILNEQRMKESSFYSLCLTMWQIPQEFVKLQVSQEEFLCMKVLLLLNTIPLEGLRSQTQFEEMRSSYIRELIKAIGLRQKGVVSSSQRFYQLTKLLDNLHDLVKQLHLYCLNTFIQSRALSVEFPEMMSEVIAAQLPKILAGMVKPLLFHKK
Cytochrome P450 2C19 (Homo sapiens), sequence (P33261 whole entry, looked up): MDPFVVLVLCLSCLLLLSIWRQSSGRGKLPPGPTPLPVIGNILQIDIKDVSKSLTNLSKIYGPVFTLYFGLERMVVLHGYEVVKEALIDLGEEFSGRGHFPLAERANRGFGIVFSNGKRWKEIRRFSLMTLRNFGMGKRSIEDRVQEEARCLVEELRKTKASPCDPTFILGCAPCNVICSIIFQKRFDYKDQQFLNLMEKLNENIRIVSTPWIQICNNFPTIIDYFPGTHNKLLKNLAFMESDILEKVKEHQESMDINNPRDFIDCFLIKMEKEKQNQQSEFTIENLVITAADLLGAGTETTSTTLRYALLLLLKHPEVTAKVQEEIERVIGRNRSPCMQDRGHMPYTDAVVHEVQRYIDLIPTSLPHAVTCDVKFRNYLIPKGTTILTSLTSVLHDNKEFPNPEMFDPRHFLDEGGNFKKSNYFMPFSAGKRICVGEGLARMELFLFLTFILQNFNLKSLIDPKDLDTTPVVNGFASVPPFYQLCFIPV

O=C(O)c1cccc(C(F)(F)F)c1
not listed: [13] | [14] | [15] | [16] | [17] | [18] | [19]
inactive: all other assays above

CCCC1CCC(=O)CC1
not listed: [5] | [9] | [18] | [19]
inactive: all other assays above

Nc1nc2c(ncn2COCCO)c(=O)[nH]1
not listed: [5] | [11] | [13] | [14] | [15] | [16]
inactive: all other assays above

Cc1cc(C(C)(C)C)cc(C)c1CC1=NCCN1
active: [11] 3.47 µM
not listed: [7] | [13] | [14] | [15]
inactive: all other assays above

C1CCC(SSC2CCCCC2)CC1
not listed: [4] | [12] | [14] | [15] | [16] | [17] | [18] | [19]
inactive: all other assays above

Nc1cc(Cl)c(O)c(Cl)c1
active: [11] 15.9 µM | [12] 20 µM
inactive: [1] | [2] | [3] | [4] | [13] | [6] | [7] | [8] | [9]

Cc1ccc(C(=O)O)cc1
not listed: [5] | [18] | [19]
inactive: all other assays above

O=C(O)CCN(C1(C(=O)NO)CCCC1)S(=O)(=O)c1ccc(Oc2ccc(F)cc2)cc1
not listed: [5] | [17] | [18] | [19]
inactive: all other assays above
